Pf growth 96h – Primary qHTS for delayed death inhibitors of the malarial parasite plastid, 96 hour incubation | P. falciparum luciferase reporter growth, 96 h | AID 504834, 2011 | Potency, µM (doses to about 28.7 µM), inactives show at the top dose activity change, negative = inhibition, hits mostly inhibitors | 320,000 compounds, 6.9% hits; note: potency is the fitted concentration of half-maximal effect; % is set by controls: 0 for no effect and ±100 for the full control effect
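Two parasite generations (96 h, 37 C, 5% CO2) of compound exposure in infected erythrocytes (0.05% parasitemia, 2% hematocrit). Luciferase-reporter P. falciparum; decreased luminescence indicates inhibited growth, aimed at apicoplast-acting delayed death.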
Cycloheximide cs – Cycloheximide Counterscreen for Small Molecule Inhibitors of Shiga Toxin; cell reporter, cycloheximide protein synthesis inhibition counterscreen; AID 2314, 2010; 300,000 compounds, 12% hits; max response, %; in the data active = max response mostly above about 13%, no sharp cut-off; inactive = mostly below about 14%; note: read at 38.3 µM for the half of the compounds with a filed dose; 0% is about no effect
Shiga inhibitor – A qHTS for Small Molecule Inhibitors of Shiga Toxin; Vero cells, Shiga toxin protein synthesis inhibition reporter; inhibition, % at 38.7 µM; 290,000 compounds, 9.2% hits; AID 2315, 2010; in the data active = inhibition mostly above about 28%, no sharp cut-off; inactive = mostly below about 43%; note: 0% is about no effect
Pf growth 48h – Primary qHTS for delayed death inhibitors of the malarial parasite plastid, 48 hour incubation; P. falciparum luciferase growth in erythrocytes, 48 h; Potency, µM (series often up to 28.7 µM), inactives show top-dose activity change, negative = inhibition, actives largely listed as inhibitors; 310,000 compounds, 5.9% hits; AID 504832, 2011; note: potency is the fitted concentration of half-maximal effect; % is set by controls: 0 for no effect and ±100 for the full control effect
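Firefly luciferase activity from engineered P. falciparum reports growth; inhibitors lower the luminescent signal. Cultures contained 2% hematocrit erythrocytes at 0.1% final parasitemia.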
AMA1-RON2 inh – qHTS for Inhibitors of AMA1-RON; Towards Development of Antimalarial Drug Lead: Primary Screen | Plasmodium falciparum AMA1 (3D7) - RON2 peptide interaction | AlphaScreen AMA1-biotinylated RON2 peptide binding | Potency, µM (highest dose often 58.2 µM), without a hit: at the highest dose activity change, negative = inhibition, actives largely listed as inhibitors | 360,000 compounds, 0.2% hits | AID 720542, 2013;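 note: potency is the fitted concentration of half-maximal effect; 0% = vehicle wells and -100% = peptide control; nearly all actives have a fitted effect of over 45% in size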
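AMA1 (3D7) with his tag at 25 nM final met compounds first, then biotinylated RON2 peptide at 25 nM; detection used donor plus acceptor beads, 10 µg/mL apiece, read by AlphaScreen after 30 min at room temperature.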
HCV inh – qHTS Assay for Inhibitors of Hepatitis C Virus (HCV) | Potency, µM (titrated, usually from 41.8 µM), without a hit: at the top dose activity change, negative = inhibition, usual class: inhibitors | AID 651820, 2012 | Huh7.5.1 HCVcc-Cre infection, luciferase reporter, 44 h | 340,000 compounds, 3.4% hits; note: potency is the fitted concentration of half-maximal effect; % is set by controls: 0 for no effect and ±100 for the full control effect
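Antiviral activity was scored by luciferase reporter output from cells infected with HCVcc-Cre (~0.5 moi) in presence of compound, 44 h infection period, cells seeded 1,000/well 4 h prior.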
* hit, by the source's call; i = inactive; u = inconclusive; x = no result shown; + = active, no number; [ ] = remark or other dose. In the library only some 21% were active in any assay of this set; here they are far more common. Unless noted, calls come from the whole dose curve; as a rule, active = well fitted curve in the direction sought with a large enough effect; inconclusive = small, poorly fitted or top-dose-only effect, or another doubt; inactive = no such curve, though single readings can be large; an effect the other way counts as inactive or inconclusive.

SMILES	Pf growth 96h	Cycloheximide cs	Shiga inhibitor	Pf growth 48h	AMA1-RON2 inh	HCV inh
S=C(Nc1ccc(Cl)cc1)N(CCCN1CCOCC1)Cc1cccs1	u	-0.1	0.9	-17.2%	-17.6%	2.9%
Cc1ccsc1/C=N/NC(=S)NCc1ccccc1	-24.2%	21.2	13.4	2.94µM*	70.6%	u
Cc1cc(NS(=O)(=O)c2ccc(NC(=O)c3ccco3)cc2)nc(C)n1	-0.6%	-5.2	-13.8	x	7.8%	26.0%
O=C(O)c1ccc(N/N=C/c2ccc(-c3ccc(Br)cc3)o2)cc1	14.6%	26.7*	39.3*	32.8%	9.1%	8.2%
CNC(=O)C(=O)NCC1CCCN1S(=O)(=O)c1cccs1 (centres undefined)	-1.1%	x	x	3.9%	11.4%	-3.1%[8.37 µM]
Cc1cc(C(=O)N[C@@H](c2ccccc2)[C@]2(C)C[C@H]2[C@@H](C)C(=O)Nc2ccc3ccccc3c2)no1	u	-1.6	24.0	-0.7%	-1.6%	-4.9%
Cc1ccccc1NC(=O)c1ccc2nccnc2c1	u	9.0	24.0	39.8%	5.6%	21.2%
Cc1nn(Cc2ccc(F)cc2)c2sc(C(=O)Nc3nccs3)cc12	u	-3.1	-2.4	u	66.6%	u
COc1cccc2c1C(=O)O/C2=C/c1ccc2c(c1)OCO2	122.4%	43.1*	71.2*	x	x	x
COc1ccc(C(=O)N=c2sc3c(C)ccc(OC)c3n2C)cc1	152.2%	37.1*	66.0*	136.8%	-6.7%	u
COc1ccc2nc(SCC(=O)N3CC(=O)Nc4ccccc43)c(C#N)cc2c1	u	-2.2	-7.2	x	-3.1%	u
COc1ccc(OC)c(CCNC(=O)c2ccc(NC3=NC4CS(=O)(=O)CC4S3)cc2)c1 (centres undefined)	0.0%	-0.4	-5.5	-3.8%	-1.5%	u
CCOc1ccccc1C(=O)NCC(=O)OCC(=O)c1ccc2c(c1)OCCO2	u	5.8	16.8	18.9%	3.4%	22.0%
CCCCOc1ccc(C(=O)N/C(=C/C=C/c2ccccc2)C(=O)NCCO)cc1	86.1%	1.5	-7.9	10.2%	10.7%	-3.6%
C/C(=N/O)c1cccc(N2Cc3ccccc3C2)c1	u	17.9*	50.7*	13.1µM*	-3.0%	u
COc1cc(CN2CCCC(C(=O)c3ccc4c5c(cccc35)CC4)C2)cc(OC)c1O (centres undefined)	12.3%	-2.4	1.5	-27.4%	-9.9%	u
COn1c(-c2ccccc2)nc2ccc(Cl)cc21	49.8%	31.0*	71.9*	31.8%	30.2%	u
Cc1cc(OC(C)C(=O)NCCCN2CCOCC2)ccc1Cl (centres undefined)	-10.0%	-0.7	13.2	-2.2%	-2.8%	x
CCC(N=c1cc(-c2ccc(OC)c(OC)c2)oc2ccc(C)cc12)C(=O)O (centres undefined)	33.5%	21.2*	16.4	26.9%	1.1%	11.9%
C/C(CC(=O)Nc1cccc(C(F)(F)F)c1)=N\NC(=O)C1CCCCC1	8.6%	26.7*	54.8	27.3%	62.2%	10.6%
COc1ccc(NC2=CC(=O)N(C)C2=O)cc1	71.9%	20.6	+	86.8%	13.3%	18.0%
O=C(CCN1C(=O)/C(=C/c2ccccc2Cl)SC1=S)NC1CCCC1	u	-3.4	-2.2	-3.9%	-9.6%	u
CCOC(=O)c1ccc(NC(=O)c2nc[nH]c2C(=O)N[C@H](C)CO)cc1	x	x	x	x	109.5%	x
c1c2c(cc3sc(N4CCCCC4)nc13)OCO2	51.5%	21.0	25.0	286.9%	-25.6%	-12.1%
CCCC[C@H](CN(N=O)[C@@H](Cc1ccccc1)CN(C)N=O)N(CCc1ccccc1)N=O	u	-1.0	-7.5	u	-14.4%	-10.1%
SMILES	Pf growth 96h	Cycloheximide cs	Shiga inhibitor	Pf growth 48h	AMA1-RON2 inh	HCV inh
Cc1nc(NC(=O)c2ccc(Br)o2)ccc1Br	74.2%	36.1*	63.1*	32.1%	1.2%	-26.9%
Cn1c(CO)cnc1SCC(=O)c1ccc(Cl)cc1	46.1%	17.8	31.4	u	9.6%	-4.3%
CCOc1ccc(-c2n[nH]c(C)c2Oc2ccccc2OC)c(O)c1	x	-1.8	-4.4	4.15µM*	15.1%	u
CC(OC(=O)C1=COCCO1)C(=O)NC1CCCCC1 (centres undefined)	x	x	x	x	8.1%	x
Cc1ccnc(NC(=O)c2ccc(Cl)c(S(=O)(=O)N3CCCC3)c2)c1	u	x	x	9.2%	9.9%	u
CC[C@@H](C)C(NC(=O)OC(C)(C)C)c1cn([C@@H](Cc2ccc(O)cc2)C(=O)N2CCN(C(=O)OC(C)(C)C)CC2)nn1 (some centres undefined)	8.28µM*	-1.7	14.9	11.0%	-1.9%	12.6%
NS(=O)(=O)c1ccc(NC(=S)NNC(=O)c2ccc(Br)o2)cc1	u	14.9*	35.1	-4.6%	124.4%	5.9%
C/C(=N\N1CCCCCC1)c1c(O)n(-c2ccc(C)cc2)c(=O)[nH]c1=O	11.7µM*	43.2*	+	u	-15.8%	7.4%
CCc1nnc(NC(=O)Nc2ccccc2OC)s1	x	35.2*	90.7*	50.7%	-7.0%	u
Clc1ccc2c(c1)C(N1CCNCC1)Cc1ccccc1S2 (centres undefined)	13.1µM*	-10.9	-19.6	10.4µM*	-5.7%	u
CN(c1ccccc1)c1ccc(/C=C(\CCC(=O)O)c2nc3ccccc3s2)cc1[N+](=O)[O-]	-5.0%	16.5*	21.3	3.5%	u	11.2%
COC(=O)c1ccc(CSc2nc3ccccc3c(=O)n2-c2ccccc2)o1	x	7.3	18.5	-27.8%	-1.5%	u
Nc1ccc2c(c1)sc1ccccc12	u	58.0*	81.7*	-8.7%	-14.0%	u
CC(C)OC(=O)CSc1nc2c(c(C3CC=CCC3)c1C#N)CCC2 (centres undefined)	u	-0.5	14.1	x	2.5%	-26.6%
COC(=O)c1ccc2nc(-c3ccccc3)c(Cc3ccc(C)cc3)n2c1	x	x	x	x	2.5%	x
O=C(c1ccco1)n1c(=S)nc2ccccn21	0.6%	68.1*	115.3*	108.0%	25.8%	-5.7%
C[N+](C)(C)CCN(Cc1ccc(Cl)cc1)c1ccccn1	2.33µM*	-3.3	9.2	6.57µM*	-8.7%	9.5%
N=c1n(Cc2ccccc2)c2ccccc2n1Cc1ccccc1	u	-4.5	-5.5	10.4µM*	4.3%	u
O=C(Oc1ccc2[nH]cc(CCN3C(=O)c4ccccc4C3=O)c2c1)c1ccco1	-28.2%	27.1*	41.0	24.0%	-11.2%	-20.6%
